Inconclusive results are not listed. Activity calls are given as the source filed them. Unless noted, the call rests on the fitted dose curve; in most records, active means well fitted curve in the direction sought with a large enough effect; inconclusive means small, poorly fitted or top-dose-only effect, or another doubt; inactive means no such curve, though single readings can be large; an effect the other way counts as inactive or inconclusive.

Assay [1] can be described thus: Counterscreen for APE1 Inhibitors: Fluorescent Dye Displacement Validation Assay (AID 1707).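 Further: plate controls were ThO with dsDNA and no compound for no effect and ThO without dsDNA for full effect.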 The method, boiled down: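 Signal: ThO fluorescence (ex 480 nm/em 540 nm) on binding 50 nM dsDNA; displacement by test compound reduces it. Conditions: 250 nM dye, 50 mM Tris-HCl pH7.5, 2 mM MgCl2, 50mM NaCl, 0.01% Tween-20.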
A short description of assay [2]: qHTS for differential inhibitors of proliferation of Plasmodium falciparum line 7G8 (AID 1815).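 Further: potency means the concentration at half of the fitted maximal effect; parasite growth measured after three days of incubation.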
A short description of assay [3]: qHTS for differential inhibitors of proliferation of Plasmodium falciparum line GB4 (AID 1816).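 Further: potency means the concentration at half of the fitted maximal effect; parasite growth measured after 72 h incubation.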 The note with it: Potency: Plasmodium falciparum GB4 proliferation inhibition.
The nature of assay [4]: qHTS for differential inhibitors of proliferation of Plasmodium falciparum line 3D7 (AID 1876). Further: potency means the concentration at half of the fitted maximal effect.
A short description of assay [5]: qHTS for differential inhibitors of proliferation of Plasmodium falciparum line D10 (AID 1877).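 Further: potency means the concentration at half of the fitted maximal effect; parasites grown with compound for 72 h before DNA staining.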
Assay [6] in a line: qHTS for differential inhibitors of proliferation of Plasmodium falciparum line Dd2 (AID 1882). Further: potency means the concentration at half of the fitted maximal effect; nearly all actives have a fitted effect of over 65% in size. The note with it: Potency: Plasmodium falciparum Dd2 proliferation inhibition. An outline of the steps:
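RBC culture, 0.3% parasitemia / 2.5% Hct final; cpd added by pin tool in DMSO; 72 h, 37 C, 5% CO2; lysis buffer + SYBR Green I, o/n RT dark; FI 485/535; norm. to artemisinin 0.29 uM and DMSO.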

Assay [7] in a line: qHTS for differential inhibitors of proliferation of Plasmodium falciparum line W2 (AID 1883).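 Further: potency means the concentration at half of the fitted maximal effect; parasites grown with compound for 72 h before lysis and staining.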 The note with it: Potency: Plasmodium falciparum W2 proliferation inhibition.
A short description of assay [8]: qHTS for differential inhibitors of proliferation of Plasmodium falciparum line HB3 (AID 1886).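 Further: potency means the concentration at half of the fitted maximal effect; parasites grown with compound for 72 h before SYBR Green readout.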 The note with it: Potency: Plasmodium falciparum HB3 proliferation inhibition.
Assay [9] addresses Catechol O-methyltransferase (Homo sapiens) (UniProt P21964). Kind of assay: Confirmatory Screen for Target Class Profiling of Small Molecule Inhibitors of Methyltransferases (AID 1745852). On activity change, negative = inhibition: on the % scale 0 is the no-effect control and ±100 the full control effect. The note with it: MTase-Glo luminescence, SAH detection, recombinant enzyme; measured here: COMT max response; stronger effect = lower value.
Assay [10] has as its target Guanidinoacetate N-methyltransferase (Homo sapiens) (UniProt Q14353). The description is as above. The note with it: MTase-Glo luminescence, SAH detection, recombinant enzyme; activity change, negative = inhibition: at 85.7 µM (top of the series) unless noted.
Assay [11] deals with Nicotinamide N-methyltransferase (Homo sapiens) (UniProt P40261). Described as above. The note with it: MTase-Glo luminescence, SAH detection, recombinant enzyme; measured here: NNMT max response; stronger effect = lower value.
Sequence of Nicotinamide N-methyltransferase (Homo sapiens) (P40261 whole entry, looked up): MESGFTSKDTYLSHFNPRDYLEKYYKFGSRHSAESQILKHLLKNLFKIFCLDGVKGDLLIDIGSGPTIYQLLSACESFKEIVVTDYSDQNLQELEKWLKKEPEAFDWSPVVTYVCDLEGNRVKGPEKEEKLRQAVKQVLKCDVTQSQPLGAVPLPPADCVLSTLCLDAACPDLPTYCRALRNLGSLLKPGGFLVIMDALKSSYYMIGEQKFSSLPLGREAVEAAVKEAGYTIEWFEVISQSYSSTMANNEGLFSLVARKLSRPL
Assay [12] concerns the target Phenylethanolamine N-methyltransferase (Homo sapiens) (UniProt P11086). Described as above. The note with it: MTase-Glo luminescence, SAH detection, recombinant enzyme; measured here: PNMT max response; stronger effect = lower value.
Assay [13] is described as follows: NCATS anti-infectives library activity on HEK293 viability as a counter-qHTS vs the C. elegans viability qHTS (AID 1745854). Further: on the % scale 0 is the no-effect control and ±100 the full control effect. The method, boiled down:
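CellTiter-Glo luminescence, read on a CCD imager, scored viability of HEK293 cells after 24 hr compound exposure at 37C. Library tested in several concentrations, 1:5 steps, up to 41.7 uM; digitonin served as control.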

For assay [14], the target named is Rap guanine nucleotide exchange factor 4 (Homo sapiens) (UniProt Q8WZA2). In words: Confirmatory qHTS for agonist of cAMP-regulated guanine nucleotide exchange factor 4 (EPAC2) (AID 1645884).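 Further: nucleotide exchange releases bodipy-GDP from Rap1 and this lowers its fluorescence; potency means the concentration at half of the fitted maximal effect; nearly all actives have a fitted effect of over 65% in size.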
Sequence of Rap guanine nucleotide exchange factor 4 (Homo sapiens) (Q8WZA2 whole entry, looked up): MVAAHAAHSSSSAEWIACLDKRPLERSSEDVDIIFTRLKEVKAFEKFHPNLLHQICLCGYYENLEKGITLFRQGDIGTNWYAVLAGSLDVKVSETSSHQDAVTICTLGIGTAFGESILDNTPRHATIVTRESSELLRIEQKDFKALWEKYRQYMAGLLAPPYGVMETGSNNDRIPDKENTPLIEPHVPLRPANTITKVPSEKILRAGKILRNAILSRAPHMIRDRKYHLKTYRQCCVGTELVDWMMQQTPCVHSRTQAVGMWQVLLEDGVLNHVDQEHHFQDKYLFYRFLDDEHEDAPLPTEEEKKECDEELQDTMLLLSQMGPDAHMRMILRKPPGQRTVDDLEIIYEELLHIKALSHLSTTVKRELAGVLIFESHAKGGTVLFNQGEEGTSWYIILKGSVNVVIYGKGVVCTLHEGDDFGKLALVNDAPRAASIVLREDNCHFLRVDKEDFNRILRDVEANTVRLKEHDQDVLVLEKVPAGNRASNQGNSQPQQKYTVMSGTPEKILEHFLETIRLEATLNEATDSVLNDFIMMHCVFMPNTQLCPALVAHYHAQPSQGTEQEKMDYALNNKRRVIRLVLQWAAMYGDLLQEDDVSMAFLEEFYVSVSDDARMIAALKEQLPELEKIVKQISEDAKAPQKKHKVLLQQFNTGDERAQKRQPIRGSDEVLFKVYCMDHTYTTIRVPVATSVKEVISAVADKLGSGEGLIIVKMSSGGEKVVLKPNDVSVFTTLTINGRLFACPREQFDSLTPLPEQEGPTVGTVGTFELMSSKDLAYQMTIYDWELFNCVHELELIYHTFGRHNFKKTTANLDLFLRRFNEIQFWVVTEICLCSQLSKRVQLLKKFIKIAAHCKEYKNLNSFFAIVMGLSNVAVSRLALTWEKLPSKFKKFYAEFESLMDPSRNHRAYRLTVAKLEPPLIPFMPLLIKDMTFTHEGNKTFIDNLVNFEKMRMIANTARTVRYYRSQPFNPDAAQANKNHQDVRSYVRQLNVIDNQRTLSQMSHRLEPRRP
Assay [15] has the same target. In words: Confirmatory qHTS for antagonist of cAMP-regulated guanine nucleotide exchange factor 4 (EPAC2) (AID 1645885). Further: potency means the concentration at half of the fitted maximal effect; nearly all actives have a fitted effect of over 25% in size.
The target in assay [16] is Rap guanine nucleotide exchange factor 3 (Homo sapiens) (UniProt O95398). Kind of assay: Counterscreen qHTS for antagonist of cAMP-regulated guanine nucleotide exchange factor 3 (EPAC1) (AID 1645888). Further: % of control where 0% means no effect. An outline of the steps: (§1)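 Measured: fluorescence of BODIPY-GDP bound to Rap1B, which falls as exchange proceeds. Conditions include 50 uM competing GDP, 5 and 30 min reads, and a later cAMP challenge for antagonist detection.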
Sequence of Rap guanine nucleotide exchange factor 3 (Homo sapiens) (O95398 whole entry, looked up): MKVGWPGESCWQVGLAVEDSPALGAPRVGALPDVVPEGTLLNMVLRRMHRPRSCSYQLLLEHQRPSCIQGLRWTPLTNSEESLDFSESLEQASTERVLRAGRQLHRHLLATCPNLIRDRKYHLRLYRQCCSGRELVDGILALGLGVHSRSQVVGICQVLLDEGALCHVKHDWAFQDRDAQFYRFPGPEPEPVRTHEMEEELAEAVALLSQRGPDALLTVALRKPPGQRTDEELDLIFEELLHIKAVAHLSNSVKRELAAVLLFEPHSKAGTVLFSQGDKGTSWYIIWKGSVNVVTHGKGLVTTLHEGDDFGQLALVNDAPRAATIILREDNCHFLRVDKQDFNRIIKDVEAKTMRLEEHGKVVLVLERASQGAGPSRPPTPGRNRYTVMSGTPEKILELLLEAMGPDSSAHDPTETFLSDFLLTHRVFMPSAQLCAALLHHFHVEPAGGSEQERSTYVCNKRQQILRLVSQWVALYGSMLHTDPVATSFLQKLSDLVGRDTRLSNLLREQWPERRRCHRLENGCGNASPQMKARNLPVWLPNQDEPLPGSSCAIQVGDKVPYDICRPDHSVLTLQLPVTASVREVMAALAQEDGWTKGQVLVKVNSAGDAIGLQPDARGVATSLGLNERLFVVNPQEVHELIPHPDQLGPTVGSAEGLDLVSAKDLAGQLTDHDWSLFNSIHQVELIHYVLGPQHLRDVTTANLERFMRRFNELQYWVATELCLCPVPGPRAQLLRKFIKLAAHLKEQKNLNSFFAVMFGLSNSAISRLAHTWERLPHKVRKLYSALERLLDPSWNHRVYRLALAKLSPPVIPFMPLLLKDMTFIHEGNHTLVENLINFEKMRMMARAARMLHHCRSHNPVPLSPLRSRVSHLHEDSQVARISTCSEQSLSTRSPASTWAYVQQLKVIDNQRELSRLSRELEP

The target is the same in assay [17]. Kind of assay: Counterscreen qHTS for agonist of cAMP-regulated guanine nucleotide exchange factor 3 (EPAC1) (AID 1645889). Further: % of control where 0% means no effect; nearly all actives have a fitted effect of over 40% in size. An outline of the steps: as §1
Assay [18] deals with Endonuclease 4 (Escherichia coli (strain K12)) (UniProt P0A6C1). Kind of assay: Counterscreen for APE1 Inhibitors: qHTS Validation Assay for Inhibitors of Endonuclease IV (AID 1708). Further: on the % scale 0 is the no-effect control and ±100 the full control effect. An outline of the steps: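 Measured as reaction progress, the fluorescence gain between first and third kinetic reads after adding 50 nM TAMRA/BHQ-2 THF duplex to 2 nM enzyme preincubated 15 min with compound; 2 mM MgCl2, pH 7.5.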

In assay [19] the target is ATP-dependent DNA helicase Q1 (Homo sapiens) (UniProt P46063). Kind of assay: qHTS Validation Assay for Inhibitors of RecQ-Like Dna Helicase 1 (RECQ1) (AID 2353).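 Further: plate controls were DMSO vehicle for no effect and enzyme-free control for full effect.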 The method, boiled down:
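RECQ1T1 50 nM; forked duplex (20 bp + 30-nt ss tails) 200 nM, ATP 2 mM final; pH 8.0, 2 mM MgCl2, 2.5 ug/ml poly(dI-dC); 15 min compound preincubation; discontinuous kinetic read over 2 h at RT.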

Assay [20] is described as follows: Validation screen for inhibitors of Lassa infection (AID 463096; calls by dose curve; further: potency means the concentration at half of the fitted maximal effect).
Assay [21] is described as follows: Validation screen for small molecules that induce DNA re-replication in MCF 10A normal breast cells (AID 463097). Further: potency means the concentration at half of the fitted maximal effect; nearly all actives have a fitted effect of over 60% in size. An outline of the steps: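 MCF 10A cells exposed to compound 48 hr at 37 C, 5% CO2, then Hoechst-stained 40 min. Laser-scanning imaging of nuclear DNA content (405 nm ex, 500-530 nm em); re-replication scored as rise in nuclei with elevated fluorescence intensity.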

Assay [22] is described as follows: Quantitative high throughput screen for delayed death inhibitors of the malarial parasite plastid, 96 hour incubation (AID 488745). Further: potency means the concentration at half of the fitted maximal effect; nearly all actives have a fitted effect of over 70% in size. The method, boiled down:
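Luciferase-expressing P. falciparum, infected RBCs 2% Hct/0.1% parasitemia (final); 96 h cpd exposure, 37 C, 5% CO2; RPMI 1640 + 0.5% Albumax, bicarbonate, gentamycin. Readout: luminescence loss = growth inhibition.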

The nature of assay [23]: Quantitative high throughput screen for delayed death inhibitors of the malarial parasite plastid, 48 hour incubation (AID 488752). Further: potency means the concentration at half of the fitted maximal effect; nearly all actives have a fitted effect of over 65% in size. An outline of the steps: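 Luciferase-expressing P. falciparum in RBCs, 2% Hct, 0.1% parasitemia final; RPMI 1640 + 0.5% Albumax; 48 h, 37 C, 5% CO2; luminescence readout, signal drop = growth inhibition.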
Assay [24] has as its target M-phase phosphoprotein 8 (Homo sapiens) (UniProt Q99549). Kind of assay: qHTS Validation Assay for Inhibitors for MPP8 Chromodomain Interactions with Methylated Histone Tails (AID 488949). Further: top concentration of the series differs between compounds; on the % scale 0 is the no-effect control and ±100 the full control effect; nearly all actives have a fitted effect of over 55% in size. The method, boiled down: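 MPP8 (50 nM) was pre-bound to 50 nM biotinylated H3(1-18)K9me3 peptide in PBS pH 7.4 with 0.01% Tween-20. Compounds were then added for 30 min at room temperature, and complex disruption was read by AlphaScreen with streptavidin donor and nickel-chelate acceptor beads.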

The target of assay [25] is Thyrotropin receptor (Homo sapiens) (UniProt P16473). Kind of assay: qHTS Assay for Antagonists of the Thyroid Stimulating Hormone Receptor (AID 488980). Further: 0% is about no effect. An outline of the steps:
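TSHR-transfected HEK293 cells (2000/well) in HEPES-buffered HBSS with 70 uM RO 20-1724 were stimulated with 4 nM TSH (EC80, final) in the presence of compound. cAMP was measured by HTRF competition after lysis and 30 min at RT.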

Assay [26] addresses Thyrotropin-releasing hormone receptor (Homo sapiens) (UniProt P34981). Kind of assay: qHTS for Small Molecule Agonists and Allosteric Enhancers of Human TRH Receptor: Validation Screen for Agonists (AID 493127;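 active means calcium activation more than 3 SD above the typical response in the agonist read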;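 further: intracellular calcium rise by fluo-8 fluorescence before TRH EC20 addition; 0% is about no effect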). The note with it: TRH receptor agonist cell assay; at 2 µM; stronger effect = higher value. The method, boiled down: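 Read-out: intracellular calcium release measured kinetically by FDSS (fluo-8, ex 480/em 530 nm), 1 reading/s after a 10-cycle baseline. TRHR cells, 2000/well, cultured 18 h at 33.5C, dye-loaded at room temp. Compound-evoked positive calcium signal flags agonists.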

For assay [27], the target named is Galactokinase (Homo sapiens) (UniProt P51570). In words: qHTS Validation Assay for Inhibitors of Human Galactokinase (GALK) (AID 493189). Further: 0% is about no effect. An outline of the steps: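 GALK (5 nM) with 35 uM ATP and 100 uM galactose in HEPES pH 8.0 with MgCl2, NaCl, DTT and BSA. Reaction ran 1 h at room temperature. Residual ATP read by Kinase-Glo Plus luminescence.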
Sequence of Galactokinase (Homo sapiens) (P51570 whole entry, looked up): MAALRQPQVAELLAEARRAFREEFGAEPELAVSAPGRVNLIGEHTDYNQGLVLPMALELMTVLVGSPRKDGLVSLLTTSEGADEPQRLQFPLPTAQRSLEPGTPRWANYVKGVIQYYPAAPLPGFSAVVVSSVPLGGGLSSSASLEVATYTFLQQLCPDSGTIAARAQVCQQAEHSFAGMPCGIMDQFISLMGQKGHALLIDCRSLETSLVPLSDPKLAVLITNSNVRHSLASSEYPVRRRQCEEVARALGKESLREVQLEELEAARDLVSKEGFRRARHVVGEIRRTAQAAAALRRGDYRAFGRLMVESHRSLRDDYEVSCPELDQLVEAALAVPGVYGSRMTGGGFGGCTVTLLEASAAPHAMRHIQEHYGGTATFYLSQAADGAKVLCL
Assay [28] in a line: Validation screen for small molecules that induce DNA re-replication in SW480 colon adenocarcinoma cells (AID 504364). Further: 0% is about no effect. An outline of the steps:
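Read-out: total Hoechst intensity of nuclei by fluorescence scanning imager; hits raise the fraction of nuclei with elevated DNA content. Cells received compound for 48 hr at 37 C before a 40 min stain.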

Assay [29] deals with Nuclear receptor subfamily 1 group I member 3 (Homo sapiens) (UniProt Q14994). Kind of assay: Primary qHTS for antagonist of constitutive androstane receptor (CAR) against the NCATS DSHEA and TCM libraries (AID 1794836). An outline of the steps: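 HepG2 cells stably carrying hCAR and a CYP2B6 luciferase reporter (2,500 cells/well) attached for 5 h, then received compounds with 48 uM CITCO for 24 h at 37C. ONE-Glo luminescence read antagonism; CellTiter-Fluor (405/540 nm) gave viability.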
Sequence of Nuclear receptor subfamily 1 group I member 3 (Homo sapiens) (Q14994 whole entry, looked up): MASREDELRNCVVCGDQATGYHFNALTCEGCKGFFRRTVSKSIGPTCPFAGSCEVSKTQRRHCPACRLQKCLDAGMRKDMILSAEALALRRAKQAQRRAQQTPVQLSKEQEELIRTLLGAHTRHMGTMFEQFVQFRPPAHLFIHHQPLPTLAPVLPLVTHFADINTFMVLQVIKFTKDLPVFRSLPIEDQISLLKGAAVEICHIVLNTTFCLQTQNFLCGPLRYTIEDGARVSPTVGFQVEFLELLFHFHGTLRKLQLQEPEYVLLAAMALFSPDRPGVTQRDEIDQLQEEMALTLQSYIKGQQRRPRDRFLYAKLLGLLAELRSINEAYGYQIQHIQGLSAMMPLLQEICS

Assay [30] in a line: KB-8-5-11 P-gp reporter qHTS against the NCATS DSHEA and TCM libraries (AID 1919977). Further: 0% is about no effect. An outline of the steps:
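P-gp-overexpressing KB-8-5-11 cells were screened in colchicine-free medium at 500 cells/well, as a titration series. Cells were exposed for 72 h at 37C. Viability was read by CellTiter-Glo luminescence after 30 min at room temperature.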

Assay [31] is described as follows: NCATS anti-infectives library activity on the primary C. elegans qHTS viability assay (AID 1745855; calls by dose curve). The method, boiled down: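 Titration-based screen in worms: eggs hatched overnight in M9, L1 larvae fed TOP10 capsules in S medium with compound, incubated 21 °C for 7 days; fluorescent objects gated by size and intensity at days 0, 3 and 7.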

Sequence of ATP-dependent DNA helicase Q1 (Homo sapiens) (P46063 whole entry, looked up): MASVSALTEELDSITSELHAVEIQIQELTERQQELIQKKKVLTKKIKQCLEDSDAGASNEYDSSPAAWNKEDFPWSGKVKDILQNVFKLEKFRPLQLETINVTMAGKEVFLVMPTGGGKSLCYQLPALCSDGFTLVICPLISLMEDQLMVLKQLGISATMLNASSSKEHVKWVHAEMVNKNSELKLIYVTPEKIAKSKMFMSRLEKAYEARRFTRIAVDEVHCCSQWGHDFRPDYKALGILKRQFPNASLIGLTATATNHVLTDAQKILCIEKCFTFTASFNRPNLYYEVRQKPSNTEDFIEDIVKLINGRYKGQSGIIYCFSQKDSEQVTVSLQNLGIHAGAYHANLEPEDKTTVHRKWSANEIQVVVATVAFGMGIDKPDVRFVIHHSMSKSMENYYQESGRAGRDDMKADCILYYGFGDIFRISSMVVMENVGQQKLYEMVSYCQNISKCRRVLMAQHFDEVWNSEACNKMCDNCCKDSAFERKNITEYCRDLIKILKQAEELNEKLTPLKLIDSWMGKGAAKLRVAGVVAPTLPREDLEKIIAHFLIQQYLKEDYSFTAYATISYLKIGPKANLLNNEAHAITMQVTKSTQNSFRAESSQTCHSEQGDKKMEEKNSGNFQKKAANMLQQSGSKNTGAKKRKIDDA
Sequence of Catechol O-methyltransferase (Homo sapiens) (P21964 whole entry, looked up): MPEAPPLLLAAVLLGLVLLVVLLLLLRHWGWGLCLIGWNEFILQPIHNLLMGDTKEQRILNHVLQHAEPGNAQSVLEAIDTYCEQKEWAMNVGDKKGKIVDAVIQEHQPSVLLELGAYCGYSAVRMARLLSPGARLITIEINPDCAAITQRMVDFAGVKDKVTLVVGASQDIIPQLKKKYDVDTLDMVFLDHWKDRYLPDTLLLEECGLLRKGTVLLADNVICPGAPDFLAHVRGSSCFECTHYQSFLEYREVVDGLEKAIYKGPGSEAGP
Sequence of M-phase phosphoprotein 8 (Homo sapiens) (Q99549 whole entry, looked up): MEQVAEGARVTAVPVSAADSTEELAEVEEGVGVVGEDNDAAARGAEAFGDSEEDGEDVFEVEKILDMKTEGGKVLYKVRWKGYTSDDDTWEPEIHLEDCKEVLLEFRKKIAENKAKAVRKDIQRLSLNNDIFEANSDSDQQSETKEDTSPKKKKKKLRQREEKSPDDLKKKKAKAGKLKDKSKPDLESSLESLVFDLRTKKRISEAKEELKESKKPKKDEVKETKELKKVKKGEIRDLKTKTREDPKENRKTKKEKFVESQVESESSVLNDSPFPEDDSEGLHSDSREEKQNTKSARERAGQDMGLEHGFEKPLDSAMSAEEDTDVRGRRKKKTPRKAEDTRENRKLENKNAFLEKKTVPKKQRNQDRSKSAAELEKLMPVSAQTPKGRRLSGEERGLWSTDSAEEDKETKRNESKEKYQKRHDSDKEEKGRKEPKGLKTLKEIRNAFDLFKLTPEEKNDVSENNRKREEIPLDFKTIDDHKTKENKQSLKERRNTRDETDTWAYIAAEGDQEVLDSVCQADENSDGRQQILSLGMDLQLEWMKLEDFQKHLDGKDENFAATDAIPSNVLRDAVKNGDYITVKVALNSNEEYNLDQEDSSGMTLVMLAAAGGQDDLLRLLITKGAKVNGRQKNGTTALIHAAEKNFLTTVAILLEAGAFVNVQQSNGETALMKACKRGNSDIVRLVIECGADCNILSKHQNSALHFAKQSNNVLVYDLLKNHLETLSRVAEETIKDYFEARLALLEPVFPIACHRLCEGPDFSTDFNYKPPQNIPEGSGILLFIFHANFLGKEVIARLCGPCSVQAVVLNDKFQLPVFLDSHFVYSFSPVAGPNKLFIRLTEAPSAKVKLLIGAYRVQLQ
Sequence of Phenylethanolamine N-methyltransferase (Homo sapiens) (P11086 whole entry, looked up): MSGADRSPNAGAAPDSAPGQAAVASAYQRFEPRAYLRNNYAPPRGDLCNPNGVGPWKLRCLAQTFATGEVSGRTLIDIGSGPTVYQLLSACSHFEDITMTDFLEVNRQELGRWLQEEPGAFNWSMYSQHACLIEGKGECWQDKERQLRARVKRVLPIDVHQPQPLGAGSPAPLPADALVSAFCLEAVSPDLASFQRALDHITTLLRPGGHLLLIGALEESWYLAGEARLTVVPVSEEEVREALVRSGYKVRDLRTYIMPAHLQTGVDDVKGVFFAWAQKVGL

On to `C[C@]12C=CC(=O)C=C1CCC1C2=CC[C@]2(C)[C@@H](C(=O)CN3CCN(c4cc(N5CCCC5)nc(N5CCCC5)n4)CC3)CC[C@@H]12` (stereo partly drawn), for which the outcome in assay [1] is “inactive”. The Potency is 1.12 µM (active) in assay [2]; 1.26 µM (active) in [3]; 0.794 µM (active) in [4]; 1.58 µM (active) in [5]; 10 µM (active) in [6]; 0.794 µM (active) in [7]. For the same molecule, the Potency in assay [8] was 1.41 µM (active).

Turning to `COc1ccc(-c2cc3c(cn2)CN(C)CCN3)cn1`, the results for the activity in [9], in [11] and in assay [12] were 1.58%, -5.95% and -1.09%, respectively. For the same molecule, the activity change, negative = inhibition in assay [10] is -1.54% [at 114 µM].

Regarding `C[C@@H](COc1ccc(Oc2ccccc2)cc1)Oc1ccccn1`, in assay [13], the Potency entry is “inactive”.

As to `Cn1cc(/C=C2\C(=O)NC(=O)N(c3ccccc3)C2=O)c2ccccc21`, the Potency in assay [14] is 112 µM (active); in assay [15], 95.3 µM (active). For the same molecule, in assay [16], the outcome is “inactive”. Further, the Potency entry in assay [17] was “inactive”.

Consider `C/C=C(/C)C(=O)O[C@H]1C(C)=C2C([C@@H]1OC(=O)CCCCCCC)[C@@](C)(OC(C)=O)C[C@@H](OC(=O)CCC)[C@@]1(O)[C@H]2OC(=O)[C@@]1(C)O` (stereo partly drawn), for which the outcome in assay [1], in assay [19], in assay [25], in [27] and in [28] was “inactive” each time. The Potency entry in assay [18] and in assay [24] was “inactive” throughout. The Potency in [2] was 4.47 µM (active); in assay [3], 3.16 µM (active); in [4], 4.47 µM (active); in assay [5] it was 10 µM (active); in [6] it was 8.91 µM (active); in [7], 3.55 µM (active). Also, the Potency in [8] was 10 µM (active); in assay [20], 3.16 µM (active); in [21], 6.31 µM (active); in assay [22], 4.15 µM (active); in assay [23], 2.94 µM (active). In addition, in assay [26], the activation is 37.9% (active).

Regarding `O=C(O)CC(O)(C(=O)O)C(O)C(=O)O` (stereo not drawn), the Potency result in assay [29] and in assay [30] was “inactive” throughout.

Consider `CCCCCCCC/C=C/CCCCCCCCCC(=O)O`, for which the Potency entry in assay [29] and in [30] was “inactive” throughout.

Consider `C=C1C[C@@]23CC[C@H]4[C@@](C)(CCC[C@@]4(C)C(=O)O[C@@H]4O[C@H](CO)[C@@H](O)[C@H](O)[C@H]4O)[C@@H]2CC[C@]1(O[C@@H]1O[C@H](CO)[C@@H](O)[C@H](O[C@@H]2O[C@H](CO)[C@@H](O)[C@H](O)[C@H]2O)[C@H]1O[C@@H]1O[C@@H](C)[C@H](O)[C@@H](O)[C@H]1O)C3`, for which the Potency result in assay [29] and in [30] was “inactive” each time.

Consider `COC(=O)C[C@@](O)(CCC(C)(C)O)C(=O)O[C@@H]1C(OC)=C[C@]23CCCN2CCc2cc4c(cc2[C@@H]13)OCO4`, for which, in assay [31], the Potency entry is “inactive”.

Source of the values: PubChem BioAssay (NCATS).
